In publication PMC11062922 (Nature Chemical Biology, 2023) one finds potency estimated from few doses and IC50 data, which are given here for six compounds.

Like-named read-outs stand apart in the source and are kept apart here.

For one experiment, the system named is PAK4. Set-up: species or system human, MV4-11 + K-562 + COLO205 + SK-N-BE2 + OVCAR-8. Conditions: read-out: apparent Kd, n = 1.
In the next experiment the test system is AAK1. More on the design: species or system human, MV4-11 + K-562 + COLO205 + SK-N-BE2 + OVCAR-8. Conditions: read-out: apparent Kd, n = 1.
For experiment [1], the system named is PKN3. The note with it: hek293t cells.
Experiment [2] concerns PKN3. More on the design: species or system human, MV4-11 + K-562 + COLO205 + SK-N-BE2 + OVCAR-8. The note with it: read-out: apparent Kd, n = 1.
Another experiment deals with BMP2K. Set-up: species or system human, MV4-11 + K-562 + COLO205 + SK-N-BE2 + OVCAR-8. The note with it: read-out: apparent Kd, n = 1.
Another experiment has as its system CLK1. Set-up: species or system human, MV4-11 + K-562 + COLO205 + SK-N-BE2 + OVCAR-8. The note with it: read-out: apparent Kd, n = 1.
In the next experiment the test system is CLK4. Set-up: species or system human, MV4-11 + K-562 + COLO205 + SK-N-BE2 + OVCAR-8. The note with it: read-out: apparent Kd; compound concentrations:100 nM and 1000 nM (sheet 'Samples'); n = 1.
A further experiment deals with CSNK2A1;CSNK2A3. Set-up: species or system human, MV4-11 + K-562 + COLO205 + SK-N-BE2 + OVCAR-8. Conditions: read-out: apparent Kd, n = 1.
Another experiment relates to CSNK2A2. Set-up: species or system human, MV4-11 + K-562 + COLO205 + SK-N-BE2 + OVCAR-8. Conditions: read-out: apparent Kd, n = 1.
The subject of the next experiment is FLT4. Set-up: species or system human, MV4-11 + K-562 + COLO205 + SK-N-BE2 + OVCAR-8. Conditions: read-out: apparent Kd, n = 1.
Another experiment has as its system GAK. More on the design: species or system human, MV4-11 + K-562 + COLO205 + SK-N-BE2 + OVCAR-8. The note with it: read-out: apparent Kd, n = 1.
For another experiment, the system named is GSK3A. Set-up: species or system human, MV4-11 + K-562 + COLO205 + SK-N-BE2 + OVCAR-8. Conditions: read-out: apparent Kd, n = 1.
Another experiment deals with GSK3B. More on the design: species or system human, MV4-11 + K-562 + COLO205 + SK-N-BE2 + OVCAR-8. Conditions: read-out: apparent Kd, n = 1.
A further experiment relates to MELK. Set-up: species or system human, MV4-11 + K-562 + COLO205 + SK-N-BE2 + OVCAR-8. The note with it: read-out: apparent Kd, n = 1.
For the next experiment, the system named is NUAK1. Set-up: species or system human, MV4-11 + K-562 + COLO205 + SK-N-BE2 + OVCAR-8. Conditions: read-out: apparent Kd, n = 1.
For another experiment, the system named is PKN1. Set-up: species or system human, MV4-11 + K-562 + COLO205 + SK-N-BE2 + OVCAR-8. The note with it: read-out: apparent Kd, n = 1.
The target of the next experiment is Q6ZSR9 (human, UniProt Q6ZSR9). More on the design: species or system MV4-11 + K-562 + COLO205 + SK-N-BE2 + OVCAR-8. Conditions: read-out: apparent Kd, n = 1.
Chain of Q6ZSR9 (Q6ZSR9 whole entry, looked up): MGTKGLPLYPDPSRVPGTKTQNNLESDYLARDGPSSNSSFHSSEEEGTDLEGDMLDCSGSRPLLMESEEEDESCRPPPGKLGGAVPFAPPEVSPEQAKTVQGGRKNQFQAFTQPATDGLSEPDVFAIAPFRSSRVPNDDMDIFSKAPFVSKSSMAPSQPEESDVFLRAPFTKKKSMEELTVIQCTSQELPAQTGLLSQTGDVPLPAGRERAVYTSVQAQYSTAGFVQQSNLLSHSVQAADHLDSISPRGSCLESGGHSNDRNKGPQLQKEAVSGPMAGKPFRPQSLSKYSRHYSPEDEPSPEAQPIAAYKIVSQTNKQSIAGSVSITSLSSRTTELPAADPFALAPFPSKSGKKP
For another experiment, the system named is RET. Set-up: species or system human, MV4-11 + K-562 + COLO205 + SK-N-BE2 + OVCAR-8. The note with it: read-out: apparent Kd, n = 1.
For a further experiment, the system named is SIK2. Set-up: species or system human, MV4-11 + K-562 + COLO205 + SK-N-BE2 + OVCAR-8. Conditions: read-out: apparent Kd, n = 1.
The subject of another experiment is FLT3. Set-up: species or system human, MV4-11 + K-562 + COLO205 + SK-N-BE2 + OVCAR-8. Conditions: read-out: apparent Kd; compound concentrations: 100 nM and 1000 nM (sheet 'Samples'), CATDS: 8.0965887805869007E-3; n = 1.
[3] abbreviates: compound concentrations:100 nM and 1000 nM (sheet 'Samples').
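For IC50 in this document: NanoBRET target engagement in HEK293T cells transiently expressing full-length PKN3 with C-terminal NanoLuc, displacement of fluorescent tracer K5 (500 nM), BRET read after 2 h equilibration at 37 °C.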

Regarding `Cc1cccc(Nc2nc(N[C@H]3CCCC[C@H]3N)ncc2C(N)=O)c1.Cl` [GSK986310C], the potency estimated from few doses with PAK4 (setting [3]) is 322 nM.
On to `COc1cccc(NC(=O)NC2CCN(c3ccnc(Nc4cc(OC)c(OC)c(OC)c4)n3)C2)c1` (stereo not drawn) [GSK1379763A], for which the potency estimated from few doses in the experiment on AAK1 (compound concentrations: 100 nM and 1000 nM (sheet 'Samples'), CATDS: 1) is 1850 nM.
Turning to LY3009120, the IC50 in the experiment on PKN3 [1] (read-out: Average, SD, n = 4) worked out at 513 nM; with PKN3 [1] (read-out: Rep 1) it was 538 nM; in the experiment with PKN3 [1] (read-out: Rep 2), 1230 nM; with PKN3 [1] (read-out: Rep 3), 112 nM; with PKN3 [1] (read-out: Rep 4), 173 nM.
In the case of `Cc1cccc(-c2nc(Nc3ccncc3)c3sccc3n2)n1` [GW869641X], the potency estimated from few doses in the experiment on PKN3 [2] (setting [3]) is 97.8 nM. The IC50 in the experiment with PKN3 [1] (read-out: Average, SD, n = 3) is 1580 nM; in the experiment with PKN3 [1] (read-out: Rep 1) it was 4190 nM; in the experiment with PKN3 [1] (read-out: Rep 2), 472 nM; in the experiment on PKN3 [1] (read-out: Rep 4), 87.1 nM.
Turning to `NCCNS(=O)(=O)c1ccc(-c2ccnc3[nH]ccc23)cc1` [GSK977617A], the potency estimated from few doses in the experiment on AAK1 (setting [3]) is 429 nM; in the experiment on BMP2K (setting [3]), 817 nM; in the experiment with CLK1 (setting [3]) it was 294 nM; in the experiment with CLK4, 413 nM; with CSNK2A1;CSNK2A3 (setting [3]), 782 nM; with CSNK2A2 (setting [3]) it was 766 nM. Also, the potency estimated from few doses was 1050 nM in the experiment with FLT4 (setting [3]); 280 nM with GAK (setting [3]); 257 nM in the experiment with GSK3A (setting [3]); 361 nM in the experiment on GSK3B (setting [3]); 866 nM with MELK (setting [3]); 1100 nM in the experiment on NUAK1 (setting [3]). In addition, the potency estimated from few doses with PAK4 (setting [3]) was 652 nM; with PKN1 (setting [3]) it was 485 nM; in the experiment with PKN3 [2] (setting [3]), 444 nM; with Q6ZSR9 (setting [3]), 450 nM; in the experiment on RET (setting [3]) it was 569 nM; with SIK2 (setting [3]), 560 nM.
As to `CCOC(=O)N1CCC(n2cnc(-c3ccc(F)cc3)c2-c2ccnc(N)n2)CC1` [SB-219952], the potency estimated from few doses with AAK1 (compound concentrations: 100 nM and 1000 nM (sheet 'Samples'), CATDS: 1.33097974797153E-2) was 454 nM; in the experiment on BMP2K (compound concentrations: 100 nM and 1000 nM (sheet 'Samples'), CATDS: 1.0000193686827899E-2), 867 nM; in the experiment with CLK1 (compound concentrations: 100 nM and 1000 nM (sheet 'Samples'), CATDS: 1.18597213826205E-2), 578 nM; in the experiment with CSNK2A1;CSNK2A3 (compound concentrations: 100 nM and 1000 nM (sheet 'Samples'), CATDS: 1.2357704080210899E-2) it was 529 nM; in the experiment on CSNK2A2 (compound concentrations: 100 nM and 1000 nM (sheet 'Samples'), CATDS: 1.08103941261705E-2) it was 715 nM; in the experiment with FLT3 it was 1630 nM. Besides, the potency estimated from few doses is 694 nM with FLT4 (compound concentrations: 100 nM and 1000 nM (sheet 'Samples'), CATDS: 1.0948126782386601E-2); 245 nM with GAK (compound concentrations: 100 nM and 1000 nM (sheet 'Samples'), CATDS: 1.8528073728162099E-2); 232 nM with GSK3A (compound concentrations: 100 nM and 1000 nM (sheet 'Samples'), CATDS: 1.9129432777521899E-2); 331 nM in the experiment on GSK3B (compound concentrations: 100 nM and 1000 nM (sheet 'Samples'), CATDS: 1.5651651675632799E-2); 1970 nM in the experiment with MELK (compound concentrations: 100 nM and 1000 nM (sheet 'Samples'), CATDS: 7.6939005676200604E-3); 1070 nM in the experiment on NUAK1 (compound concentrations: 100 nM and 1000 nM (sheet 'Samples'), CATDS: 9.2511282375558092E-3). Besides, the potency estimated from few doses is 630 nM in the experiment with PAK4 (compound concentrations: 100 nM and 1000 nM (sheet 'Samples'), CATDS: 1.1415940389083201E-2); 795 nM with PKN1 (compound concentrations: 100 nM and 1000 nM (sheet 'Samples'), CATDS: 1.0348059231995501E-2); 909 nM with PKN3 [2] (compound concentrations: 100 nM and 1000 nM (sheet 'Samples'), CATDS: 9.8185291638943593E-3); 470 nM in the experiment with Q6ZSR9 (compound concentrations: 100 nM and 1000 nM (sheet 'Samples'), CATDS: 1.30827275923428E-2); 436 nM with RET (compound concentrations: 100 nM and 1000 nM (sheet 'Samples'), CATDS: 1.35684167881036E-2); 769 nM in the experiment on SIK2 (compound concentrations: 100 nM and 1000 nM (sheet 'Samples'), CATDS: 1.0490419954407099E-2).
